Bioassay records as filed in PubChem.
SMARCA2 activ = SMARCA2 (BRM) function activators, primary screen, cell-based, luminescence, high throughput | AID 652017, 2013 | MG213 cells, MMTV-luciferase reporter, dexamethasone, overnight | activation, % at 9.1 µM | 370,000 compounds, 1% hits; in the data active = activation above about 7.8%
M18AAP inhibitor = PfM18AAP inhibitors, malaria aminopeptidase, primary screen, biochemical, QFRET, recombinant enzyme | 290,000 compounds, 1.2% hits | H-Glu-NHMec fluorogenic cleavage | inhibition, % at 7.35 µM | M18 aspartyl aminopeptidase (Plasmodium falciparum 3D7) | AID 1822, 2009;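 active = inhibition above the campaign mean inhibition over all tested compounds plus 3 SD, cut at about 28% in these data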
Granule exo inh = LAMP-1 surface exposure blockers, TALL-104 cells – cell-based, flow cytometry, MLPCN library, primary screen; AID 651702, 2012; inhibition, % at 10 µM; 360,000 compounds, 0.66% hits; TALL-104 LAMP-1 surface exposure; cells stimulated with thapsigargin and PMA;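 active = inhibition above about 55%, limit read from the data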
ALR H2O2 inh = inhibitors of human ALR sulfhydryl oxidase, primary screen, biochemical, H2O2 detection, HRP-luminol luminescence, single point | purified ALR, DTT oxidation | inhibition, % (no concentration beside the values) | 290,000 compounds, 3.8% hits;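 active = mean replicate inhibition above about 79%, with every replicate also reaching it, limit read from the data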
JMJD2C inh = inhibitors of GASC-1 histone demethylase, primary screen, biochemical, fluorescence, DELFIA europium; inhibition, % at 2.35 µM; AID 2099, 2009; Lysine-specific demethylase 4C (Homo sapiens), Q9H3R0; 330,000 compounds, 0.069% hits; GST-JMJD2C(1-420) H3K9me3 demethylation;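 active = more than half of a compound's replicate wells show inhibition beyond 50%, single wells judged on their own value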;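 also: signal counts dimethyl H3K9 product captured on neutravidin plate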
Target sequence (Q9H3R0 1-420 limits assumed): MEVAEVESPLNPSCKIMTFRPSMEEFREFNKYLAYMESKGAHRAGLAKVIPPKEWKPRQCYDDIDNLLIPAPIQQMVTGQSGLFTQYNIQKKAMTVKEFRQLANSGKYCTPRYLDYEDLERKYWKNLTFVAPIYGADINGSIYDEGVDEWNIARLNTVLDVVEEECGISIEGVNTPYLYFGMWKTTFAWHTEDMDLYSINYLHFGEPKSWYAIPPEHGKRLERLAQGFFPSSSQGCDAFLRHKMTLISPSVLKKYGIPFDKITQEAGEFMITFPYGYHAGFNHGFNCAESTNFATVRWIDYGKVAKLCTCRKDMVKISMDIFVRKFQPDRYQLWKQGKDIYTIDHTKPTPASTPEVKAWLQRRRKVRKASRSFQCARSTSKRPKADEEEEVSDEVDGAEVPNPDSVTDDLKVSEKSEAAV
beta cell repl = inducers of MIN6 beta-cell proliferation, primary screen, ATP luminescence, uHTS | MIN6 cells proliferation, ATPlite luminescence, 48 h; cells starved in 0.2% serum; 100% = growth in 10% serum | proliferation, % at 10 µM | 330,000 compounds, 0.29% hits | AID 2380, 2010;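 active = compounds whose signal lies at least 3.5 SD above the mean of all wells on their plate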
Large screens that a line does not name were inactive. An excerpt weighted towards active compounds, which were near 5.4% of everything screened.

O=C1CSC(=S)N1N=Cc1ccccc1O	none (no result: M18AAP inhibitor, ALR H2O2 inh, JMJD2C inh, beta cell repl)
CC(=O)OCCCN1CCC2(CCC(c3ccccc3)CC2)C1=O (configuration not stated)	none (no result: M18AAP inhibitor, Granule exo inh, ALR H2O2 inh, JMJD2C inh, beta cell repl)
S=c1[nH]nc(-c2n[nH]c3c2CCC3)n1N=Cc1ccc(OCc2ccccc2)cc1	none (no result: M18AAP inhibitor, Granule exo inh, ALR H2O2 inh, JMJD2C inh, beta cell repl)
Cc1cc(=O)oc2cc3c(cc12)OCCN3	ALR H2O2 inh 97
COCc1[nH]nc2c1C(c1cccc(C(F)(F)F)c1)N(c1ccccc1)C2=O (configuration not stated)	none (no result: M18AAP inhibitor, Granule exo inh, ALR H2O2 inh, JMJD2C inh, beta cell repl)
Cc1nn(C)c(C(=O)N/N=C/c2ccccc2)c1[N+](=O)[O-]	none
CCC(CN(C)C)Oc1cc(NCc2ccccc2)c2ncn(C(C)C)c2c1 (configuration not stated)	none (no result: SMARCA2 activ, M18AAP inhibitor, ALR H2O2 inh, JMJD2C inh)
O=C(C1CCCC1)N1CCCC(Nc2ccc(F)cc2)C1 (configuration not stated)	ALR H2O2 inh 98.7
CC(C)(C)c1ccc(S(=O)(=O)N2CCN(C(=O)C(=O)c3cccc(C(F)(F)F)c3)CC2)cc1	none (no result: M18AAP inhibitor, Granule exo inh, ALR H2O2 inh, JMJD2C inh, beta cell repl)
CCOC(=O)N1CCC(NC(=O)CSCc2nc(-c3ccccc3Cl)oc2C)CC1	none
CN1C(=O)c2cc(NC(=O)Nc3ccccc3)ccc2OC[C@H]2O[C@@H](CC(=O)NCc3ccc(-c4ccccc4)cc3)CC[C@@H]21	none (no result: M18AAP inhibitor, Granule exo inh, ALR H2O2 inh, JMJD2C inh, beta cell repl)
Nn1c(SCC(=O)Nc2cc(C(F)(F)F)ccc2Cl)nncc1=O	none
COC(=O)[C@]12C[C@H](CC(=O)NCc3cccs3)C(=O)N(Cc3ccccc3)C1=C[C@H](C(C)C)O[C@@H]2C1CC1	none (no result: M18AAP inhibitor, Granule exo inh, ALR H2O2 inh, JMJD2C inh, beta cell repl)
C=CCn1c(Cc2cccc3ccccc23)n[nH]c1=S	ALR H2O2 inh 92
COc1ccccc1NC(=O)CN1CCSc2ccccc21	ALR H2O2 inh 80.5
O=[N+]([O-])c1cc2c(cc1CN1CCN(c3ccccc3F)CC1)OCO2	M18AAP inhibitor 29.4
Cc1ccc(NC(=O)Cc2ccc(OC(F)F)cc2)c(S(=O)(=O)N2CCOCC2)c1	none (no result: M18AAP inhibitor, Granule exo inh, ALR H2O2 inh, JMJD2C inh, beta cell repl)
CN=c1scc(-c2ccccc2F)n1/N=C(\C)c1cccnc1	ALR H2O2 inh 93.9
Cc1sc2nc(CN3CCN(c4ccc(O)cc4)CC3)[nH]c(=O)c2c1C	M18AAP inhibitor 31.6 (no result: ALR H2O2 inh)
Cc1ccsc1C(=O)NNC(=O)CCN1CCN(c2ccccc2)CC1	ALR H2O2 inh 93.6 (no result: M18AAP inhibitor)
Cc1ccc2nc(CN(C)C(=O)[C@@H](Cc3ccccc3)NC(=O)[C@H]3O[C@@H](n4cnc(C(N)=O)n4)[C@H](O)[C@@H]3O)[nH]c2c1	none (no result: M18AAP inhibitor, Granule exo inh, ALR H2O2 inh, JMJD2C inh, beta cell repl)
COc1cccc(NC(=O)CSc2nccn2-c2cccc(OC)c2)c1	ALR H2O2 inh 98
C[C@H](CO)N1C[C@H](C)[C@@H](CN(C)C(=O)Nc2ccc(C(F)(F)F)cc2)OCc2cn(nn2)CCCC1=O	none (no result: M18AAP inhibitor, Granule exo inh, ALR H2O2 inh, JMJD2C inh, beta cell repl)
CN(C)c1ccc(/C=N/NC(=O)CCc2c[nH]c3ccccc23)cc1	ALR H2O2 inh 98 (no result: JMJD2C inh)
Cc1cccc2nc(-c3ccco3)c(Nc3ccc4c(c3)OCO4)n12	ALR H2O2 inh 99
CCS(=O)(=O)N1CCN=C1SCc1ccc(F)cc1	ALR H2O2 inh 89
ONC(=Nc1ccc(Cl)cc1)c1ccc(Cl)cc1	ALR H2O2 inh 78.1
O=C(NCC(=O)N1CCN(c2ccccc2O)CC1)c1cccs1	ALR H2O2 inh 99.1 (no result: M18AAP inhibitor)
O=[N+]([O-])c1cc(S(=O)(=O)NCc2ccco2)ccc1NN=Cc1ccccn1	none (no result: M18AAP inhibitor, Granule exo inh, ALR H2O2 inh, JMJD2C inh, beta cell repl)
Cc1onc(-c2ccccc2Cl)c1C(=O)Nc1ncn[nH]1	M18AAP inhibitor 54
O=[N+]([O-])c1ccc(CNc2cccc(Cl)c2)s1	none
Cc1ccc(-c2nc3cnccn3c2Nc2ccc3c(c2)OCCO3)o1	ALR H2O2 inh 99
O=C(Cn1cc(C(F)(F)F)ccc1=O)N/N=C/c1ccc(O)cc1	ALR H2O2 inh 98.7
Cc1ccc(O)c(-c2cc(C(=O)NCc3ccncc3)[nH]n2)c1	ALR H2O2 inh 90
Cc1ccc(OCC(=O)N/N=C\c2ccc(O)cc2)c([N+](=O)[O-])c1	ALR H2O2 inh 87
